A number with no mark means an inactive call.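 The calls were made as follows: active = MAPPIT score above the 99th percentile of random reference set scores in the same batch; inactive = at or below it.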
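Also: HEK293T cells with Epo stimulation, STAT-responsive firefly luciferase reporter, fold induction versus unstimulated cells divided by the larger fold induction of two negative controls lacking either bait or prey.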

Sequence of tgo (chain, as listed by the source): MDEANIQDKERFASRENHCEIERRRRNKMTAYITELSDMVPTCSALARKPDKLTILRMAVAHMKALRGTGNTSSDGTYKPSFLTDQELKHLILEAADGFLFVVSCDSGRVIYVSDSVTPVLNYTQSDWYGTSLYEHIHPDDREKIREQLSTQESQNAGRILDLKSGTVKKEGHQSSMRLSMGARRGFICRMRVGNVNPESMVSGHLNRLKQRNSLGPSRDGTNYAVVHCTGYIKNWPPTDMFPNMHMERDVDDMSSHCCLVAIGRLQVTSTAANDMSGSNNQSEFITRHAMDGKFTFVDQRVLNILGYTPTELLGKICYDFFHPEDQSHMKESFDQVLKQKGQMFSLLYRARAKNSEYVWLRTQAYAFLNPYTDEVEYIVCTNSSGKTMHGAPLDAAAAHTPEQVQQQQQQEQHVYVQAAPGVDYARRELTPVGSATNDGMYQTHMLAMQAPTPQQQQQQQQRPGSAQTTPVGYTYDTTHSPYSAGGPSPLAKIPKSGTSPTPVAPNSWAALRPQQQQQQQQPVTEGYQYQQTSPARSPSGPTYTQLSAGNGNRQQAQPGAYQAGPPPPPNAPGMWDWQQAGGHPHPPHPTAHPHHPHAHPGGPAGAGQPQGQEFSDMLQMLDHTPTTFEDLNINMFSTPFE

The subject of one assay is sim. Kind of assay: MAPPIT interaction score (arbitrary units); higher = stronger binary interaction signal, active = hit call of the paper. The note with it: MAPPIT configuration: N-C; pair source set: Lit-BM-16. As for the experimental part: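 MAPPIT in HEK293T cells: Drosophila bait and prey ORFs (from the FlyBi ORF collection) were co-transfected in quadruplicate, with two wells stimulated by erythropoietin. Interaction-dependent JAK-STAT activation was read out with a STAT-responsive firefly luciferase reporter. Positive calls use the 99th percentile of random reference set (RRS) scores within each batch […]. Batches Dvs01 and Dvs02 used the N-N configuration and Dvs04 the N-C configuration. Pairs come from FlyBi screens, CuraGen, DPiM, Finley Y2H, Lit-BM-16, Lit-BS-16 and RRS.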
Take tgo: the MAPPIT interaction score was 2.23.

The same assay, now with this note: MAPPIT configuration: N-N; pair source set: Lit-BM-16.
Consider tgo, for which the MAPPIT interaction score is 1.37.
